# “And” between values parts separate entries of the source, which are not always exact repeats. Equal values may be shown once. Inconclusive results are not listed. A number with no mark means an inactive call. The source made the active and inactive calls. Calls follow the shape of the dose curve; as a rule, active = well fitted inhibition curve with a large enough effect in the repeat runs; inconclusive = weak or mixed curves; inactive = no such curve, though single readings can be large or run the other way.
# Biological target: Cytochrome P450 1A2 (Homo sapiens) (UniProt P05177)
# Sequence (P05177 whole entry, looked up): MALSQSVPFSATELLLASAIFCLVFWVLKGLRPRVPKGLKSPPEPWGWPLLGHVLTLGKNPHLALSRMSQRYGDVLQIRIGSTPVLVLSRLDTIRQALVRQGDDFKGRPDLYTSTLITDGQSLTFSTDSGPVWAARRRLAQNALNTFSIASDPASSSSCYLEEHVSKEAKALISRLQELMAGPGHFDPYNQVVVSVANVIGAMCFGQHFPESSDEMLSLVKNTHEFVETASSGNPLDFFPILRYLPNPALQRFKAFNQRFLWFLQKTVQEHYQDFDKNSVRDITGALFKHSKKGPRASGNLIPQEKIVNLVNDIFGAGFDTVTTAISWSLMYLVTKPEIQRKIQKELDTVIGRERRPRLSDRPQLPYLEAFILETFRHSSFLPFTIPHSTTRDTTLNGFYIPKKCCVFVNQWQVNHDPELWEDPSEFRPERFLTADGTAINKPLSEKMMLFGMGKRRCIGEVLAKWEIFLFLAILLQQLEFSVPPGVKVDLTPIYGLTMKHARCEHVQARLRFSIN
# Assay: Cytochrome P450 Family 1 Subfamily A Member 2 (CYP1A2) small molecule antagonists: luciferase reporter qHTS assay (AID 1671199); also: nearly all actives have a fitted effect of over 50% in size
# Details: P450-Glo CYP1A2 enzyme, luciferin luminescence, 1 h; series mostly up to 53 µM; activity change, negative = inhibition: at the top concentration
# Description: National Center for Advancing Translational Sciences [NCATS]
# U.S. Environmental Protection Agency [EPA]
# National Institutes of Environmental Health Sciences [NIEHS]
# National Toxicology Program [NTP]
# U.S. Food and Drug Administration [FDA]
# Cytochrome P450 (CYP) enzymes are membrane-bound hemeproteins that play a key role in metabolism of drugs and xenobiotics. Evaluation of the effect of chemicals on CYP isozymes is useful to minimize the adverse drug reactions and toxicities in drug development process. Tox21 chemicals were tested for their effect on CYP enzyme activities by using P450-Glo (TM) screening systems (Promega Corporation, Madison, WI). These systems provide a luminescent method containing proluciferin substrates and are converted to luciferin products by CYP isozymes. The luciferin products formed are detected with a luciferin detection reagent, and the amount of light produced is proportional to CYP activity. P450-Glo (TM) CYP1A2 screening system (Catalog. No. V9770) was used to detect the compounds that interfere in CYP1A2 activity. The positive control compound used for CYP1A2 assay is furafylline (Sigma-Aldrich, St. Louis, MO).
# Tox21 Assay Protocol Summary:
# Two ul of enzyme-substrate mix was dispensed into medium binding white/solid 1536-well plates (Greiner Bio-One North America Inc., Monroe, NC) using a BioRaptr Flying Reagent Dispenser (FRD, Beckman Coulter, Brea, CA). Compounds dissolved in DMSO and positive control (furafyllline) were transferred to the assay plates at 23 nl using a Pintool station (Wako, San Diego, CA). The assay plates were incubated at room temperature for 10 min. Then 2 ul of NADPH regeneration solution was added to each well of the assay plates using an FRD and incubated at room temperature for 1 h. The reaction was stopped by adding 4 ul of detection reagent using an FRD and after 20 min incubation at room temperature the luminescence signal was measured using a ViewLux plate reader (Perkin Elmer, Shelton, CT). Data were expressed as relative luminescence units.
# % is scaled to controls: 0 for no effect and ±100 for the full control effect; potency is read from the fitted curve at half-maximal effect.
SMILES,Potency,"activity change, negative = inhibition"
Cc1cccc(O)c1N,10.1 µM (active),–
CCCCCCCCN,–,-10.2% [at 115 µM]
c1ccc2c(c1)CCc1ccccc1N2,7.13 µM (active) and 5.49 µM (active),–
C[C@]12CC[C@@H]3c4ccc(O)cc4CC[C@H]3[C@@H]1CC[C@@H]2OC(=O)CCC1CCCC1,17.8 µM (active),–
C=C1C[C@@]23CC[C@H]4[C@@](C)(CCC[C@@]4(C)C(=O)O[C@@H]4O[C@H](CO)[C@@H](O)[C@H](O)[C@H]4O)[C@@H]2CC[C@]1(O[C@@H]1O[C@H](CO)[C@@H](O)[C@H](O[C@@H]2O[C@H](CO)[C@@H](O)[C@H](O)[C@H]2O)[C@H]1O[C@@H]1O[C@H](CO)[C@@H](O)[C@H](O)[C@H]1O)C3,–,-12.8% [at 115 µM]
CCC(C)COC(C)=O (stereo not given),–,-5.01% [at 115 µM]
C=C(C)C(=O)OCCOCCOC(=O)C(=C)C,15.9 µM (active),–
CC1=C(Br)C(=O)C(Br)=C/C1=C(/c1ccccc1S(=O)(=O)O)c1cc(Br)c(O)c(Br)c1C,19.2 µM (active),–
FC(F)(F)c1ccccc1Cl,–,-26.9% [at 115 µM]
Cc1c(C)c2c(c(C)c1OC(=O)CCC(=O)OCCO)CC[C@@](C)(CCC[C@H](C)CCC[C@H](C)CCCC(C)C)O2,27.5 µM (active),–
CCCC(C(=O)OCCN(CC)CC)(c1ccccc1)c1ccccc1,–,-1.69%
COc1cc(Nc2c(C#N)cnc3cc(OCCCN4CCN(C)CC4)c(OC)cc23)c(Cl)cc1Cl,–,14.3%
CCC(OCCCOC)OC(C)=O (stereo not given),36.4 µM (active),–
CO[C@]1(NC(=O)CSC(F)F)C(=O)N2C(C(=O)O)=C(CSc3nnnn3CCO)CO[C@H]21,–,10.1%
Nc1ccc(N=Nc2ccccc2)c(N)c1,7.8 µM (active),–
Cc1cc(O)c(C)c(C)c1O,15.5 µM (active),–
CNC(=O)c1cnn(-c2nc(N)c3ncn([C@@H]4O[C@H](CO)[C@@H](O)[C@H]4O)c3n2)c1,–,12.5%
COC(=O)c1nc(Cl)c(Cl)nc1N,4.36 µM (active),–
O=C1Cc2cc(Cl)ccc2N1,11 µM (active),–
CCCCCC#CC(=O)OC,–,-5.15% [at 115 µM]

SMILES,Potency,"activity change, negative = inhibition"
Clc1cc(Cl)nc(Cl)n1,36 µM (active),–
Oc1cccc(Nc2ccccc2)c1,11.7 µM (active),–
Cc1cc(C)c(N)cc1C,0.708 µM (active),–
Cc1ccc(Cl)c(Nc2ccccc2C(=O)O)c1Cl,–,9.83%
C=C1c2cccc(O)c2C(O)=C2C(=O)[C@]3(O)C(O)=C(C(N)=O)C(=O)[C@@H](N(C)C)[C@@H]3[C@@H](O)[C@H]12,–,3.55%
CN1CCCC(n2nc(Cc3ccc(Cl)cc3)c3ccccc3c2=O)CC1 (stereo not given),–,9.75%
O=C(O)CCc1nc(-c2ccccc2)c(-c2ccccc2)o1,–,14.1%
c1cc(N(CC2CO2)CC2CO2)ccc1Cc1ccc(N(CC2CO2)CC2CO2)cc1 (stereo not given),–,-19.9% [at 115 µM]
O=C(O)CCCCCCCCCCCBr,–,-4.12% [at 115 µM]
CCCCN1CCCC1C(=O)Nc1c(C)cc(C)cc1C (stereo not given),–,-21.2%
N#CCCN(CCO)CCO,–,-1.18% [at 115 µM]
Clc1ccc(Nc2nnc(Cc3ccncc3)c3ccccc23)cc1,1.44 µM (active),–
CN1C(C(=O)Nc2ccccn2)=C(O)c2sccc2S1(=O)=O,–,11.1%
CCOc1cccc(-n2cc(C(=O)N3CCN(c4cc(C(=O)O)c5ccccc5c4)CC3)nc2-c2ccc(C)cc2)c1,–,-17.9% [at 115 µM]
CC(=O)[C@H]1[C@H](C#N)C[C@H]2[C@@H]3CC=C4C[C@@H](O)CC[C@]4(C)[C@H]3CC[C@@]21C,–,-13.9%
COc1ccccc1Oc1c(NS(=O)(=O)c2ccc(C(C)(C)C)cc2)nc(-c2ncccn2)nc1OCCO,–,1.99%
CCOC(=O)c1ccc(C#Cc2ccc3c(c2)C(C)(C)CCS3)nc1,–,-7.09%
N#CCc1ccc(Cl)cc1Cl,22.4 µM (active),–
O=c1[nH]ncc2ccccc12,–,-14.9% [at 115 µM]
O=C(O)C[C@H](NC(=O)OCc1ccccc1)C(=O)O,–,-19.2% [at 115 µM]

# Source: PubChem BioAssay (Tox21)
